Assay results: PubChem BioAssay AID926 (National Center for Advancing Translational Sciences (NCATS), 2007)
Several values for one entry are separate records, joined by “and”; a condition that tells them apart may be missing. Identical values can stand only once. The campaign covered roughly 73,000 compounds. About 350 (0.48%) were called active. Another 17% or so got no clear call; they are omitted. This is one part of a sample in which actives are shown more often than they occur. Calls come from the whole dose curve; as a rule, active = well fitted activation curve with a large enough effect in the main read-out, with a control signal flat (not every such curve was filed as active); inconclusive = small, poorly fitted or top-dose-only effect, or a change in a side signal; inactive = no such curve, though single readings can be large or run the other way; reference of the percent scale not stated here. Some compounds were tested as several samples or in several runs, with calls that do not always agree.

Assays:
[1] = qHTS Assay for Agonists of the Thyroid Stimulating Hormone Receptor; settings: HEK293-CNG-TSHR cells, membrane potential dye, cAMP; measured here: parental cells max response
Description: (§1) NIH Chemical Genomics Center [NCGC]
(§2) NIH Molecular Libraries Screening Centers Network [MLSCN]
(§3) PI Name: Dr. Marvin Gershengorn, NIH
(§4) Thyroid Stimulating Hormone Receptor
(§5) TSH is an alpha/beta heterodimeric glycoprotein hormone secreted from the anterior pituitary gland which belongs to the glycoprotein hormone family. The actions of TSH are mediated by a seven-transmembrane receptor, which upon TSH binding couples preferentially to the G-alpha (s) protein (Gs), resulting in activation of adenylate cyclase and increase in cyclic adenosine 3', 5' monophosphate (cAMP). The TSH receptor (THSR) is mainly expressed in thyroid follicular cells and regulates their growth and function. Recombinant TSH is used to activate TSHR in patients with thyroid cancer receiving thyroid hormone suppression therapy and to screen for residual tumor after surgery, but it is expensive and must be administered intramuscularly. An orally active small molecule TSHR agonist would serve as an invaluable research tool for studying TSHR pharmacology and physiology, and would have multiple advantages in therapeutic settings. However, no selective small molecule agonist of the TSH receptor exists, and no small molecule screen for TSHR agonists has ever been reported.
(§6) This cell based assay utilized a cyclic nucleotide gated ion channel (CNG) as a biosensor for cAMP induction by potential TSHR agonists.
(§7) HEK 293 cells stably expressing the TSHR as well as a modified CNG were purchased from BD biosciences. Stimulation of cAMP production causes the CNG to open and subsequent membrane depolarization to occur. A fluorescent membrane potential dye (BD biosciences) was utilized to detect cAMP stimulation in TSHR cells.
(§8) The cells were maintained in DMEM medium (Invitrogen) containing 10 % FBS (Hyclone), 100 units/ml Penicillin, 100 ug/ml Streptomycin (Invitrogen), and 250 ug/ml Geneticin (Invitrogen) and 1 ug/ml Puromycin (Invitrogen) at 37C in 5% CO2. HEK 293 cells expressing CNG but without TSHR (parental cells) were used in concert to control for compounds signaling through endogenous receptors and targets of HEK 293 cells.
(§9) NCGC Assay Protocol Summary:
(§10) High Throughput Screening. Freshly passaged cells (TSHR or parental) were dispensed into 1536-well assay plates at 4 ul/well in DMEM containing phenol red (Invitrogen), 10% FCS (Hyclone), and 100 units/ml Penicillin, 100 ug/ml Streptomycin (Invitrogen) and incubated at 37 C with 5% CO2 for 20 to 36 hrs before the robotic screening. The screen was initiated by addition of 4 ul/well membrane potential dye containing 100 uM RO 20-1724 (Sigma Aldrich), followed by 60 min incubation at room temperature to allow for dye equilibration across the cell membrane. 23 nl/well compound or control was then added to the assay plates, which were incubated for additional 30 min before reading a Envision fluorescence plate reader (Perkin Elmer) in bottom-read mode for fluorescence intensity (emission at 590 nm).
(§11) Keywords: Thyroid-stimulating hormone TSH, TSHR, TSHR agonist, quantitative high throughput screening, qHTS, HTS, probe identification, CNG, cAMP, cyclic nucleotide gated ion channel PubChem

[2] = target: Thyrotropin receptor (Homo sapiens) (UniProt P16473); assay: as above; settings: HEK293-CNG-TSHR cells (CNG channel as cAMP sensor), membrane potential dye, cAMP; series mostly up to 57.1 µM
Description: as §1, §2, §3, §4, §5, §6, §7, §8, §9, §10, §11
Potency is the fitted concentration of half-maximal effect.

Chain of Thyrotropin receptor (Homo sapiens) (P16473 whole entry, looked up): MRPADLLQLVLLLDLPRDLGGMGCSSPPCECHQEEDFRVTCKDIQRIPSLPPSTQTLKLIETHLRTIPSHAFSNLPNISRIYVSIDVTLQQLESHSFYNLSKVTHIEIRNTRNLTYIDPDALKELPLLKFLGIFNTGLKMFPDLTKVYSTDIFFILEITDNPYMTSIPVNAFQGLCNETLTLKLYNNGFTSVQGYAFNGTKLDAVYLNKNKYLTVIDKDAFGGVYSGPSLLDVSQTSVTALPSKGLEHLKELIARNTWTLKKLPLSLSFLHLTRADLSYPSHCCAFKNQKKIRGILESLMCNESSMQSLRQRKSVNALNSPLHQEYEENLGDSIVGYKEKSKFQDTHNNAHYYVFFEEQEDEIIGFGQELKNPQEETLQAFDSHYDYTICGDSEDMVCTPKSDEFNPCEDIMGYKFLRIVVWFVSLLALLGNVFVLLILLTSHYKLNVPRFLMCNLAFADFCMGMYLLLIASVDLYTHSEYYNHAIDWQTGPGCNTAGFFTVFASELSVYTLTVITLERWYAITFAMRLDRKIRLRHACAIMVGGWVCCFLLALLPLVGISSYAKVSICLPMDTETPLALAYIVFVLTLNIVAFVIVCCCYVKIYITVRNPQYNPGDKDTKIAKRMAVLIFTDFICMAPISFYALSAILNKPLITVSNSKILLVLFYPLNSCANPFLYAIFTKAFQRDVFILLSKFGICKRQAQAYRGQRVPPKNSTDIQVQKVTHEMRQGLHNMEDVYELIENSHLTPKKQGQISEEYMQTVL

| SMILES | activation [1] | Potency [2] |
| --- | --- | --- |
| CCOC(=O)CC1=C(C(=O)OCC)C2(C(=O)N1)C(C(=O)OC)=C(N)Oc1ccccc12 (centres undefined) | 2.69% | inactive |
| C=CCN1C(=O)C2(C(C(=O)OCC)=C(N)Oc3c2c(=O)oc2ccccc32)c2ccccc21 (centres undefined) | -2.59% | 1000 nM (active) |
| CN1[C@H]2CC(OC(=O)[C@@H](CO)c3ccccc3)C[C@H]1[C@H]1O[C@H]12 (some centres undefined) | 8.99% | inactive |
| CNCC[C@H](Oc1ccc(C(F)(F)F)cc1)c1ccccc1 | – | inactive and 126 nM (active) |
| Clc1ccc([C@@H]2C[C@H]3CC[C@@H]2N3)cn1 | 5.78% | inactive |
| C[C@]12CC[C@H](O)C[C@@H]1CC[C@H]1[C@H]2CC[C@]2(C)C(=O)CC[C@@H]12 | -0.6% and 8.47% and 0.887% | inactive |
| CN=C(NC#N)NCCSCc1nc[nH]c1C | 6.37% and -0.29% | inactive |
| Clc1cccc(Cl)c1Cl | 22.7% | inactive |
| C/C(=C\C=C/[C@@H](C)C(=O)O)[C@H]1CN[C@H](C(=O)O)[C@@H]1CC(=O)O | 10.5% | inactive |
| CCOC(=O)C1=C(C)OC(N)=C(C(=O)OC)C12C(=O)Nc1ccc(Br)cc12 (centres undefined) | 2.68% | inactive |
